Compound activity deposited in PubChem by several laboratories.
Cardio protect – protects H9c2 cardiomyocytes from peroxide injury; AID 588492; H2O2 injury protection, ATPLite, 2 h; protection from H2O2 cell death, % at 20 µM; hit rate 0.63% among 360,000;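 active means compounds giving at least 50% protection of heart cells from peroxide-induced death in the single-dose screen, raw or plate-pattern-corrected value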
PP5 primary – inhibitors of human protein phosphatase 5 (PP5) | P53041 | purified PP5c, OMFP substrate fluorescence | inhibition, % at 6.7 µM | hit rate 0.18% among 320,000 | AID 1987;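 active means inhibition above the campaign's mean inhibition across all tested compounds plus 3 SD, cut at about 9.5% in these data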
Target sequence (P53041 whole entry, looked up): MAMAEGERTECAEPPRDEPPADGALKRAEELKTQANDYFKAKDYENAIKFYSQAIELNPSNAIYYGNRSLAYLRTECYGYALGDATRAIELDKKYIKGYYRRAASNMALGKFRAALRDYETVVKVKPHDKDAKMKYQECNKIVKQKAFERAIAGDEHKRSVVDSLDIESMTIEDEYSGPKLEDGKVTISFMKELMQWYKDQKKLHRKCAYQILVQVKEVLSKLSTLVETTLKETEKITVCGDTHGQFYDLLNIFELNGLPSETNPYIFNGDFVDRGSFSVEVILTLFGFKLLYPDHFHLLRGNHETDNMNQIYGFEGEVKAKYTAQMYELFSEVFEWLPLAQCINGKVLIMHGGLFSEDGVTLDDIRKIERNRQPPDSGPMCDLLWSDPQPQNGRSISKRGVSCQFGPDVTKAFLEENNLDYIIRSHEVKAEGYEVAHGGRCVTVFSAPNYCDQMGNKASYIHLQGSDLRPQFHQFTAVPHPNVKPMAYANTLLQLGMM
ATG4B inhibitor – inhibitors of human ATG4B cysteine protease | Q9Y4P1 | ATG4B cleavage of LC3-PLA2, NBD-HPC fluorescence, 1 h | inhibition, % at 8.33 µM | hit rate 0.51% among 340,000; in the data active means inhibition above about 40%
PP1 inh – counter-screen for PP5 inhibitors: inhibitors of human PP1-alpha; hit rate 0.9% among 320,000; P62136; purified PP1alpha, OMFP fluorescence; inhibition, % at 6.7 µM; AID 2235;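 active means inhibition above the mean inhibition of all tested compounds plus 3 SD, computed separately for each screening campaign, cut at about 15% in these data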
Numbers stand for hits; i = inactive; nt = no result given. An excerpt weighted towards active compounds, which were near 1.9% of everything screened.

SMILES | Cardio protect | PP5 primary | ATG4B inhibitor | PP1 inh
CN(C(=O)Cn1nc(C(=O)O)c2ccccc2c1=O)C1(C#N)CCCCC1 | 56.8 | i | i | i
CC(NC(=O)Oc1cccc2ccccc12)c1ccccc1 (centres undefined) | i | nt | i | nt
COc1ccc(S(=O)(=O)N2CCOCC2)cc1NC(=O)c1cccc2c(=O)c(C)c(-c3ccccc3)oc12 | 71 | i | i | i
Cc1ccc(SCCNC(=O)/C=C/c2ccc(Cl)cc2)cc1 | i | i | i | i
N#CCCSc1ccccc1NC(=O)c1cc(=O)c2ccccc2o1 | 52.2 | i | i | i
O=C(COc1ccccc1)N[C@@H]1c2ccccc2CC[C@@H]1O | i | nt | nt | nt
CC1(C(=O)NCC2CC2)CCN1C(=O)C1(c2ccc(Cl)cc2)CC1 (centres undefined) | i | nt | nt | nt
Cc1c(/C=C2\NC(=O)NC2=O)c2ccccc2n1C | i | i | i | i
Cc1ccc(C(O)c2ncc(-c3cccc(C(F)(F)F)c3)[nH]2)cc1 (centres undefined) | i | nt | nt | nt
COc1ccccc1C(=O)NC(=S)/C=C1/N(C)c2ccccc2C1(C)C | i | i | i | i
CNC(=O)/C(C#N)=C/c1ccc(OCCOc2ccccc2)cc1 | i | nt | i | nt
CCCCN(C)C(=O)c1nc2ccccn2c1CN1CCN(c2ccccn2)CC1 | i | i | i | i
O=C(CSc1ccccc1)N/N=C/c1ccccc1O | 51 | i | i | i
O=C(CCSCCC(=O)NN=Cc1ccccc1O)NN=Cc1ccccc1O | 58 | nt | i | nt
Oc1ccccc1-c1nc(NCc2ccco2)c2ccccc2n1 | i | i | i | i
COc1cc(C(=S)N2CCN(c3ccccc3Cl)CC2)cc(O)c1O | 84.8 | i | i | i
CCOc1ccc(/C=C2\SC(=S)N(CC(=O)Nc3ccccn3)C2=O)cc1 | i | i | i | i
NC(=O)CC(NC(=O)Cc1cccc2ccccc12)c1ccc(NC2CCCCCCC2)c([N+](=O)[O-])c1 (centres undefined) | i | i | i | i
COc1ccc(CNc2ncnc(N)n2)cc1 | i | i | i | i
CCCCC[C@@H](/C=C/C1C(=O)C=C[C@H]1C/C=C\CCCC(=O)OC)OC(C)=O (some centres undefined) | i | nt | i | nt
Cc1cc(C)c2c(n1)SCC(=O)N2CC(=O)Nc1ccc(Br)c(C)c1 | i | i | i | i
CCOC(=O)c1c(N)sc2c1CCC1C(=O)N(C3CCCCC3)C(=O)C21 (centres undefined) | i | i | i | 15
Cc1cc(C)c(S(=O)(=O)/N=C2\C=C(Nc3ccc(C(=O)O)cc3)C(=O)c3ccccc32)c(C)c1 | i | i | i | i
COc1ccc(CNc2nn3c(-c4cccc(C(=O)N(C)C)c4)cnc3s2)cc1 | 75.8 | nt | nt | nt
Cn1c(=O)n(CCc2ccccc2)c(=O)c2c1nc1n2CCN1Cc1ccco1 | 98.1 | i | i | i
SMILES | Cardio protect | PP5 primary | ATG4B inhibitor | PP1 inh
O=S(=O)(Nc1cccc(-c2ccc(N3CCCCCC3)nn2)c1)c1ccccc1F | i | i | i | i
Fc1ccc(NC(=S)NC2CC3CCCC(C2)N3Cc2cccs2)cc1 (centres undefined) | i | i | i | i
Cn1c2ccccc2c(=O)c2c(=O)n(Cc3ccco3)c(-c3ccc(C(C)(C)C)cc3)nc21 | nt | i | nt | i
O=C(CCc1nc2sc3c(c2c(=O)[nH]1)CCCC3)Nc1ccccc1Cl | i | i | i | 15.8
Cc1cc(C(=O)N/N=C/c2cc(Br)ccc2OC(=O)c2ccccc2Cl)n[nH]1 | 51 | i | i | i
COc1ccc(C=CC(=O)c2ccc3cc(OC)c(OC)cc3c2)cc1OC | 53 | nt | nt | nt
N#CCC(=O)N/N=C\c1ccc(OC/C=C/c2ccccc2)cc1 | i | i | i | 17
O=C1[C@H]2[C@@H](c3ccc(C(F)(F)F)cc3)N[C@]3(CCCN(Cc4ccc(F)cc4)C3=O)[C@H]2C(=O)N1Cc1ccccc1 | 66.7 | nt | nt | nt
CCOc1ccccc1NC(=O)c1cc(=O)c2ccccc2o1 | i | i | i | i
NS(=O)(=O)c1cc(C(=O)OCC(=O)N2CCOCC2)ccc1Cl | i | i | i | i
CCOC(=O)CN(C(=O)COC(=O)C1=NNC(=O)CC1)c1ccc(F)cc1 | i | nt | i | nt
CN1CCN(C(=O)CCc2nnc3ccc(N4CCC5(CC4)OCCO5)nn23)CC1 | i | i | i | i
Cc1ccc(-c2nnn(CC(=O)Nc3ccc(S(=O)(=O)N4CCC(C)CC4)cc3)n2)cc1 | i | i | i | 15.6
COc1ccc2oc(C(=O)Nc3ccc(N4CCOCC4)cc3)c(C)c2c1 | 55.8 | i | i | i
COc1cccc(C(=O)Nc2ccc(NC(=O)Cc3ccccc3)cc2)c1 | i | i | i | 17.2
